About 2,000 (36%) of roughly 5,500 compounds were called active. Not shown: some 18% with an inconclusive outcome. Rule as the data show it: active = normalized growth mostly below about 0.91 (no sharp cut-off); inconclusive = no clear call, values can overlap the other calls; inactive = mostly above about 0.92. Some of the results follow.
Assay: chemical genetic growth profiling, strain panel (AID 1159580);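 also: tested at 20 µM; growth read once vehicle control cultures reached saturation at 30 °C; 1 = growth at the plate median or of vehicle wells; lower values mean less growth of the strain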
Details: S. cerevisiae deletion strains, growth OD

Measured: normalized growth

Cc1ccc(N=CN(C)C=Nc2ccc(C)cc2C)c(C)c1
inactive: locus YAL021C, strain ccr4, active compounds read low 0.944 | locus YAL026C, strain drs2, active compounds read low 0.962 | locus YAL030W, strain snc1, active compounds read low 0.984 | locus YBL061C, strain skt5, active compounds read low 0.986 | locus YBR009C, strain hhf1, active compounds read low 0.926 | locus YBR023C, strain chs3, active compounds read low 1 | locus YBR171W, strain sec66, active compounds read low 0.971 | locus YBR231C, strain swc5, active compounds read low 1 | locus YBR279W, strain paf1, active compounds read low 0.983 | locus YCL011C, strain gbp2, active compounds read low 0.965 | locus YCL016C, strain dcc1, active compounds read low 0.971 | locus YCL061C, strain MRC1, active compounds read low 0.952 | locus YCL069W, strain vba3, active compounds read low 0.979 | locus YCR088W, strain abp1, active compounds read low 0.99 | locus YDL005C, strain med2, active compounds read low 0.987 | locus YDL040C, strain nat1, active compounds read low 0.987 | locus YDR001C, strain nth1, active compounds read low 0.979 | locus YDR069C, strain doa4, active compounds read low 0.969 | locus YDR137W, strain rgp1, active compounds read low 0.981 | locus YDR159W, strain sac3, active compounds read low 0.974 | locus YDR195W, strain ref2 1.03 | locus YDR297W, strain sur2, active compounds read low 0.977 | locus YDR334W, strain swr1, active compounds read low 0.987 | locus YDR335W, strain msn5, active compounds read low 0.966 | locus YDR392W, strain spt3, active compounds read low 0.925 | locus YEL003W, strain gim4, active compounds read low 0.957 | locus YEL037C, strain rad23, active compounds read low 0.98 | locus YEL061C, strain CIN8 (second series), active compounds read low 0.986 | locus YER015W, strain faa2, active compounds read low 0.972 | locus YER016W, strain bim1, active compounds read low 0.975 | locus YER111C, strain swi4, active compounds read low 0.955 | locus YER155C, strain BEM2 (second series), active compounds read low 1.01 | locus YFR010W, strain ubp6, active compounds read low 0.987 | locus YGL167C, strain pmr1, active compounds read low 0.98 | locus YGL173C, strain kem1, active compounds read low 0.962 | locus YGL227W, strain vid30, active compounds read low 0.988 | locus YGL240W, strain doc1, active compounds read low 0.969 | locus YGL253W, strain hxk2, active compounds read low 0.979 | locus YHR013C, strain ard1, active compounds read low 0.943 | locus YHR027C, strain rpn1, active compounds read low 0.975 | locus YHR030C, strain SLT2, active compounds read low 0.999 | locus YHR079C, strain IRE1, active compounds read low 1.01 | locus YHR142W, strain chs7, active compounds read low 0.957 | locus YJL092W, strain hpr5, active compounds read low 0.978 | locus YJL095W, strain BCK1 (second series), active compounds read low 0.978 | locus YJL095W, strain BCK1, active compounds read low 0.962 | locus YJL115W, strain asf1, active compounds read low 0.966 | locus YJL129C, strain trk1, active compounds read low 0.976 | locus YJL154C, strain vps35, active compounds read low 0.987 | locus YJL164C, strain tpk1, active compounds read low 0.97 | locus YJL166W, strain qcr8, active compounds read low 0.974 | locus YJR066W, strain TOR1, active compounds read low 0.962 | locus YKL160W, strain elf1, active compounds read low 0.989 | locus YKR026C, strain gcn3, active compounds read low 0.989 | locus YKR091W, strain srl3, active compounds read low 0.983 | locus YLL001W, strain dnm1, active compounds read low 0.998 | locus YLL026W, active compounds read low 0.996 | locus YLL041C, strain sdh2, active compounds read low 0.98 | locus YLR027C, strain aat2, active compounds read low 0.98 | locus YLR113W, strain HOG1, active compounds read low 0.988 | locus YLR221C, strain rsa3, active compounds read low 0.941 | locus YLR258W, strain gsy2, active compounds read low 0.98 | locus YLR262C, strain YPT6 (second series), active compounds read low 0.962 | locus YLR320W, strain mms22, active compounds read low 0.969 | locus YLR342W, strain FKS1, active compounds read low 0.985 | locus YLR357W, strain rsc2, active compounds read low 0.898 | locus YLR370C, strain arc18, active compounds read low 0.985 | locus YLR384C, strain iki3, active compounds read low 0.993 | locus YML120C, strain ndi1, active compounds read low 0.975 | locus YMR058W, strain fet3, active compounds read low 0.972 | locus YMR125W, strain sto1, active compounds read low 1 | locus YMR129W, active compounds read low 0.97 | locus YMR205C, strain PFK2, active compounds read low 0.998 | locus YMR231W, strain pep5, active compounds read low 0.995 | locus YNL071W, strain lat1, active compounds read low 0.978 | locus YNL183C, strain NPR1, active compounds read low 0.976 | locus YNL209W, strain ssb2, active compounds read low 0.978 | locus YNL248C, strain rpa49, active compounds read low 0.905 | locus YNL322C, strain KRE1 (second series), active compounds read low 0.967 | locus YNR049C, strain mso1, active compounds read low 0.948 | locus YOR001W, strain rrp6, active compounds read low 0.984 | locus YOR070C, strain gyp1, active compounds read low 0.975 | locus YOR080W, strain dia2, active compounds read low 0.973 | locus YOR083W, strain WHI5, active compounds read low 0.983 | locus YOR106W, strain vam3, active compounds read low 0.95 | locus YOR231W, strain MKK1, active compounds read low 0.994 | locus YOR265W, strain rbl2, active compounds read low 0.991 | locus YOR270C, strain vph1, active compounds read low 0.837 | locus YOR290C, strain snf2, active compounds read low 0.949 | locus YPL051W, strain arl3, active compounds read low 0.965 | locus YPL078C, strain atp4, active compounds read low 0.97 | locus YPL106C, strain sse1, active compounds read low 0.948 | locus YPL240C, strain hsp82, active compounds read low 0.994 | locus YPL256C, strain CLN2, active compounds read low 1.01

From PubChem BioAssay AID1159580 (chemical genetic matrix, 2015)
